# Columns and labels:
# [1] = molecular target: T1, Aspartate--tRNA(Asp/Asn) ligase (Mycobacterium tuberculosis (strain ATCC 25618 / H37Rv)) (UniProt P9WFW3); experiment: Assay for Asp RNA synthetase-1 from Mycobacterium tuberculosis; format: functional; set-up: scale not given: direction of the effect not stated beside the values; conditions: 30 µM; also: in the data most compounds retested in dose-response had high values
# T1 sequence (whole entry): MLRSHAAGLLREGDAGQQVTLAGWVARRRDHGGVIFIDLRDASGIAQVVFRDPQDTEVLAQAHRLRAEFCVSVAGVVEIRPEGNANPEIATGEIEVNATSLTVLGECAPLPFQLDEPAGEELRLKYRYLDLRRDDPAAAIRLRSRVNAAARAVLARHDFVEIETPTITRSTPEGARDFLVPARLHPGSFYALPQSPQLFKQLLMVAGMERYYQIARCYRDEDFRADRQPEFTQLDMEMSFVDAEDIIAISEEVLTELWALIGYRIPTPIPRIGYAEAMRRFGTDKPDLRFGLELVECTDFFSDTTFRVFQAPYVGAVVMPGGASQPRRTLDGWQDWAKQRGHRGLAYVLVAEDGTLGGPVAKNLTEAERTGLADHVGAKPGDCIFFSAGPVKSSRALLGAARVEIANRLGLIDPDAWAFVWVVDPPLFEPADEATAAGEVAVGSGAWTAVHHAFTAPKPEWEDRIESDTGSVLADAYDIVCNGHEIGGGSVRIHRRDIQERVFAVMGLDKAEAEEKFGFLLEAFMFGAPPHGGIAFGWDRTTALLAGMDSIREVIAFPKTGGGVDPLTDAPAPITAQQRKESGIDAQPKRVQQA
# [2] = molecular target: Shiga toxin 2 (Escherichia coli O157:H7) (UniProt P09385+P09386); experiment: E. coli 0.157:H7 Shiga Toxin SOP - stx2 screening assay; format: functional; set-up: scale not given: direction of the effect not stated beside the values; conditions: 30 µM
SMILES,Percent Effect [1] [%],Percent Effect [2] [%]
Cc1nn(C(C)C)c(C)c1NC(=O)c1ccccc1,1.73,-4.81
CC(O)(CN1CCC2(CC1)OCCO2)c1cccc(C(F)(F)F)c1 (stereo not drawn),1.23,-7.35
CC(NCc1ccccc1Br)c1ccc2[nH]c(=O)[nH]c2c1 (stereo not drawn),5.02,-5.76
COC(=O)N1CCCC(C(=O)NCc2cc3cccc(OC)c3o2)C1 (stereo not drawn),-0.457,14.7
Cc1cc(C2CCCN2CCCS(=O)(=O)c2ccccc2)no1 (stereo not drawn),-1.06,-12.2
CC(C)c1noc(CCC(=O)NCC2CCS(=O)(=O)C2)n1 (stereo not drawn),-3.63,-17.1
CCS(=O)(=O)N1CCOC2(CCCN(c3ccc(C)nn3)C2)C1 (stereo not drawn),3.41,-15.9
Cc1ccc(-c2nc(CN3CCC(C(=O)N(C)C)CC3)cs2)o1,4.21,-24.2
O=C(c1n[nH]c(=O)c2ccccc12)N1CCCCC1c1ccn[nH]1 (stereo not drawn),-1.09,17.2
CCc1noc(C2CCCCN2C(=O)c2ccoc2C)n1 (stereo not drawn),-4.38,-33.6
O=C(NCc1ccccc1)c1nnc2ccc(N3CCOCC3)cc2n1,-1.02,-21.5
c1ccc(CCN2CCOC(Cn3cccn3)C2)nc1 (stereo not drawn),-0.259,0.927
O=S1(=O)COCCN1Cc1ccc(Cl)c(F)c1,2.49,-5.38
COc1ccc(CNC(=O)NCC2CCOC2)c(C(F)(F)F)c1 (stereo not drawn),-4.04,-3.72
Cc1ncsc1C(=O)NCCn1nc2ccccn2c1=O,-1.86,15
Cc1nc(N2CCN(C(=O)c3ccc(O)cc3)CC2)c2cnn(C)c2n1,-1.05,3.77
CC(C)(C)c1cn2nc(N3CCCC3Cn3cncn3)sc2n1 (stereo not drawn),-3.59,-12.7
COCCCN(C)Cc1nc2c(cnn2C)c(=O)[nH]1,-1.71,-15.2
CCNc1cc2c(nn1)CCN(C(=O)c1cc3nc(C)ccc3o1)C2,-4.95,-51.6
COc1cccc2cc(CNC(=O)N3CCCC(O)C3)oc12 (stereo not drawn),-4.17,-15.3
Cc1nc(C)n(CC2CCCCN2CC(=O)N(C)Cc2ccco2)n1 (stereo not drawn),1.76,3.6
O=C(CCCc1nnc(-c2ccccc2)o1)N1CCN(CCO)CC1,2.54,-26.3
Cn1cc(C(=O)NC[C@@H]2OC[C@H]3CN(S(C)(=O)=O)CC[C@H]32)cn1,0.41,-26.8
Cc1ccc2c(n1)N(C)CCN(C(=O)C1CC1)C2,9.78,-13.9
CC(C(=O)Nc1cccc(N2CCCCC2)c1)n1cncn1 (stereo not drawn),2.19,2.83

SMILES,Percent Effect [1] [%],Percent Effect [2] [%]
O=C(CN1CCCCC1Cn1cncn1)NC1CCN(C2CC2)CC1 (stereo not drawn),-0.234,-4.41
Cc1ccc(-c2nc(CN3CCn4c(nnc4C4CC4)C3)co2)cc1,-1.28,10.1
COCCc1noc(CNC2CCCN(c3cccnn3)C2)n1 (stereo not drawn),-0.981,-59
COc1ccccc1C1(C(=O)NCCN2CCOCC2)CCOCC1,10.8,21.5
Cc1ccc(-c2cc(CN3CCCC(Cn4cncn4)C3)on2)cc1 (stereo not drawn),2.71,-31.3
CN(C)C(CNC(=O)c1cccc(-n2cnnn2)c1)c1ccccc1Cl (stereo not drawn),3.08,-14.9
CC(C)CNc1nc(C(=O)/N=c2\[nH]nc(C(C)(C)C)s2)cs1,-0.96,-23.9
N#Cc1cnn(-c2ccc(C(=O)Nc3ccccn3)cc2)c1N,-3,-40.7
CN(C)c1ccc(C(=O)NCC2(O)CCOCC2)cc1,-2.13,-12.5
Cc1cnn(CCNCc2ccccc2OCc2cccnc2)c1,4.5,-8.49
CCS(=O)(=O)N1CCc2ccc(NC(=O)Nc3cccc(SC)c3)cc21,-4.68,-22
COc1ccc2cc(C(=O)N3CCCCC3Cn3cccn3)[nH]c2c1 (stereo not drawn),-2.15,16.3
COCCn1ccc(NC(=O)Nc2ccc(C(N)=O)c(F)c2)n1,2.25,-3.67
CC(C)(C)c1nc(CN2CCCC2CCc2ccccc2)no1 (stereo not drawn),2.52,14.9
Cc1noc(C)c1CN1CCc2nn(C(C)C)c(=O)cc2C1,7.84,-14
Cc1cc(C(=O)N2CCCCC2C)ccc1NCCCO (stereo not drawn),-5.49,11.1
Cc1ccc2c(c1)c(CNC(=O)C1CCN(C(C)C)CC1)nn2C,-0.814,-2.96
CCN1CCN(C2CCN(Cc3cc(C)on3)CC2)C1=O,-3.97,-26.8
COCCN(C)C(=O)Cn1cccc(OC)c1=O,49.9,-42.8
O=C(CO)N1C[C@H]2CC[C@@H]1CN(C1Cc3ccccc3C1)C2,7.69,11.7
Cc1cc(CC(=O)NCc2ccnc(OCC(F)(F)F)c2)no1,-6.06,21
COCc1nc2cc(NCc3ccncc3)ccc2o1,57.1,-55.9
Cn1cc(N2CCCC(NCc3cccc4c3OCCCO4)C2)cn1 (stereo not drawn),2.49,22.1
CCN(CC)C(=O)C(c1ccccc1)N1CCn2c(C)nnc2C1 (stereo not drawn),-4.06,4.2
CC(=O)N1CC(=O)N(c2ccccc2)CC12CCN(CC1CC1)C2 (stereo not drawn),13.8,-1.67

SMILES,Percent Effect [1] [%],Percent Effect [2] [%]
CCNC(=O)N1CCC2(C1)c1ccccc1S(=O)(=O)N2CCC(C)C (stereo not drawn),-0.553,-1.22
Cc1nsc(NC(=O)N2CCN(Cc3ccc(F)cc3)C(=O)C2)n1,2.26,-7.74
COc1cc(CCC(=O)NCC2CCCN2C)ccc1OCC(F)(F)F (stereo not drawn),1.43,22.2
O=C(CC1CC1)N1C[C@@H]2CCN(c3cnccn3)C[C@@H]2C1,-5.94,-0.992
CCn1cnnc1CNC(=O)N1CCOCC1,-11.7,7.05
COc1ccc(CNC(=O)NC2CCC(O)CC2)c(C(F)(F)F)c1 (stereo not drawn),2.84,3.3
CCCn1nc(C2CCNCC2)n(Cc2ccccc2)c1=O,-5.32,-6.93
CCc1ccccc1C(=O)N1CCN(S(C)(=O)=O)[C@@H](C)C1,0.259,-3
CC(C)c1noc(CCCC(=O)N2CCC(Cc3cccnc3)CC2)n1,-0.0571,0.87
NC(=O)C1CCC(NC(=O)COc2ccc(Cl)c(Cl)c2)CC1 (stereo not drawn),3.91,-29.1
CC(NC1(CNC(=O)CC(C)(C)C)CCOCC1)c1ccccc1 (stereo not drawn),9.41,20.8
COCCO[C@@H]1CCN(C(=O)c2ccc(C)o2)[C@@H]1Cc1cccnc1,-0.436,-14.3
O=C(C1=CCCC1)N1CCO[C@H]2[C@@H](Oc3ccccn3)CC[C@@H]21,0.28,-1.55
COc1ccccc1OC1(C(=O)O)CCN(c2nccnc2C)CC1,1.09,-3.46
COCCn1cc(C(=O)N2CCCC2c2cccc(F)c2)ccc1=O (stereo not drawn),0.301,-4.86
COc1ccc(CN(Cc2cncn2C)CC2CCCO2)cc1OC (stereo not drawn),4.27,10.9
Cc1cc(NC(=O)CN2CCCC2c2noc(C(C)C)n2)n(C)n1 (stereo not drawn),-2.48,5.27
Cn1cnnc1C1CCCN(C(=O)c2cc(Cl)c3c(c2)OCO3)C1 (stereo not drawn),-5.25,-2.91
CCc1n[nH]c(C2CN(CCc3ccncc3)CCO2)n1 (stereo not drawn),-1.5,11.6
O=C(Nc1ccccc1)C1=CC2(CCNCC2)c2ccccc21,1.3,-14.6
OC(COCc1ccccc1F)CN1CCc2c(ncn2C2CC2)C1 (stereo not drawn),-6.48,-4.88
CC(C)Cc1cc(C(=O)NCCc2ccc(S(C)(=O)=O)cc2)[nH]n1,3.53,-19.9
Cc1cc(CN2CCN(C(=O)Nc3cccnc3)CC2)on1,-2.97,26.4
Cc1nn(C)c2cnn(CC(=O)NCCc3ccccc3)c12,-1.83,-33.3

# Source: ChEMBL document CHEMBL3988442, “University of Dundee, Small-Polar-MMV Screening Library” (2021)
